Activity calls are given as the source filed them. Rule for the calls: active = hit-call score of the fitted dose curve at least 0.9, where 1 is the maximum; inactive = score below 0.9.
Assay: ATG_FoxO_CIS: Attagene CIS-FACTORIAL HepG2 Assay for human Forkhead box O (FoxO) (AID 2282943)
Conditions: HepG2 Attagene cis-reporter, FoxO element, mRNA; actives raise or lower the signal
Experimental: ATG_CIS is a cell-based, multiplexed-readout assay that uses HepG2, a human liver cell line, with measurements taken at 24 hours after chemical dosing in a 24-well plate.ATG_FoxO_CIS is one of 52 assay component(s) measured or calculated from the ATG_CIS assay. It is designed to make measurements of mRNA induction, a form of inducible reporter, as detected with fluorescence intensity signals by Reverse transcription polymerase chain reaction (RT-PCR) and Capillary electrophoresis technology.Data from the assay component ATG_FoxO_CIS was analyzed into 1 assay endpoint. This assay endpoint, ATG_FoxO_CIS, was analyzed with bidirectional fitting relative to DMSO as the negative control and baseline of activity. Using a type of inducible reporter, measures of mRNA for gain or loss-of-signal activity can be used to understand the reporter gene at the transcription factor-level as they relate to the gene FOXO1 and FOXO3. Furthermore, this assay endpoint can be referred to as a primary readout, because this assay has produced multiple assay endpoints where this one serves a reporter gene function. To generalize the intended target to other relatable targets, this assay endpoint is annotated to the dna binding intended target family, where the subfamily is forkhead box protein.
Human liver HepG2 cells are transiently transfected with multiple reporter transcription units (MRTUs) in 6-well plates using FuGene 6 reagent (Roche; 3 ml FuGene/1 mg DNA). The MRTU constructs are regulated by a cis-regulating element (promoter). […] A major difference between the CIS and TRANS system is that in CIS activities of endogenous TFs are measured, whereas the TRANS assay evaluates changes in activities of exogenous, chimeric NR-Gal4 proteins. […] At the end of 24 hour incubation, total RNA was isolated using TriZol reagent (Invitrogen). The isolated RNA is then reverse-transcribed using oligo(dT) primer and Mo-MLV reverse transcriptase (Invitrogen) with DNAse I (Ambion) treatment for 30 min. The one-tenth of the produced cDNA was amplified by PCR using Taq DNA polymerase (Invitrogen) and two reporter sequence-specific primers. The PCR products were fluorescently labeled by primer extension with 6-arboxyfluorescein (6-FAM) 5'-labeled reporter sequence-specific primer (2 min at 95 C, 20 s at 68 C and 10 min at 72 C) and these products were digested with 5U of HpaI (New England Biolabs) for 2h at 37 C. The fragments were purified using Qiaquick PCR columns (Qiagen), analyzed on an ABI 3130xL genetic analyzer (Applied Biosystems) with peak positions identified by using a set of X-rhodamine (ROX)-labeled MapMarker1000 molecular weight standards (BioVentures). The raw capillary electrophoresis data was processed using Attagraph software (Attagene).

outcome, inactive:
C[C@](N)(Cc1ccc(O)c(O)c1)C(=O)O
COC(=O)c1ccccc1O
CC/C(=C\C(=N/O)C(N)=O)C(C)[N+](=O)[O-] (stereo not given)
CC1=CC(=O)CC(C)(C)C1
CC[C@H](C)C(=O)O[C@H]1C[C@@H](C)C=C2C=C[C@H](C)[C@H](CC[C@@H]3C[C@@H](O)CC(=O)O3)[C@H]21
CC(C)CCCCCCCOC(=O)CCCCC(=O)OCCCCCCCC(C)C
CC(C)=CCCC(C)=CC=O
CC[C@H]1OC(=O)[C@H](C)[C@@H](O[C@H]2C[C@@](C)(OC)[C@@H](O)[C@H](C)O2)[C@H](C)[C@@H](O[C@@H]2O[C@H](C)C[C@H](N(C)C)[C@H]2O)[C@](C)(O)C[C@@H](C)C(=O)[C@H](C)[C@@H](O)[C@]1(C)O
Nc1ccc(Nc2ccccc2)cc1
CC(C)=CCC/C(C)=C\CO
CCc1cc(SCc2sc(-c3ccc(C(F)(F)F)cc3)nc2CN2CCN(c3ccc(OC)cc3)CC2)ccc1OCC(=O)O
CNCc1ccc(NC(=O)c2c[nH]c3c2C(=O)CCC3)cc1
O=C(O)c1cc(N=Nc2ccc(S(=O)(=O)Nc3ccccn3)cc2)ccc1O
O=C(O)c1cccc(N(Cc2cccnc2)c2ccc(OC(F)F)c(OC(F)F)c2)c1
CCOC(=O)COc1ccc2c(c1)CC(NCC(O)c1cccc(Cl)c1)CC2 (stereo not given)
CC(C)(O)c1coc(S(=O)(=O)NC(=O)Nc2c3c(cc4c2CCC4)CCC3)c1
CC(=O)OC[C@H]1O[C@@](COC(C)=O)(O[C@H]2O[C@H](COC(C)=O)[C@@H](OC(C)=O)[C@H](OC(C)=O)[C@H]2OC(C)=O)[C@@H](OC(C)=O)[C@@H]1OC(C)=O
CC(C)CCO
NC(=O)NO
CCn1nc(Cc2ccccc2)cc1C1CCN(C[C@H]2C[C@H](N(C)[C@@H](C(=O)O)C(C)C)C[C@@H]2c2cccc(F)c2)CC1
O=C(OC[C@H]1O[C@@H](OC(=O)c2cc(O)c(O)c(OC(=O)c3cc(O)c(O)c(O)c3)c2)[C@H](OC(=O)c2cc(O)c(O)c(OC(=O)c3cc(O)c(O)c(O)c3)c2)[C@@H](OC(=O)c2cc(O)c(O)c(OC(=O)c3cc(O)c(O)c(O)c3)c2)[C@@H]1OC(=O)c1cc(O)c(O)c(OC(=O)c2cc(O)c(O)c(O)c2)c1)c1cc(O)c(O)c(OC(=O)c2cc(O)c(O)c(O)c2)c1
COCCOCCOCCOC
CC(C)c1cccc(C(C)C)c1N1C(=O)c2ccc(O)cc2C1=O
C1=CCCC=CCCC=CCC1
COC(=O)CC(=O)OC
CCCCCCc1ccc(O)cc1O
O=C1CCCCCN1
CN(C)c1ccc(Cc2ccc(N(C)C)cc2)cc1
CC(=O)c1ccc2c(c1)[C@H](NC(=O)c1ccc(F)cc1)[C@@H](O)C(C)(C)O2
CC(C)=CCCC(C)CCO (stereo not given)
COc1cccc(-c2ccc(/C=C\CN3CCCCCC3)cc2Cl)c1
CNS(=O)(=O)c1cc(C(=O)N2CCC(CCN3C4CCC3CC(n3c(C)nc5ccccc53)C4)(c3cccc(F)c3)CC2)c(Cl)cc1F (stereo not given)
On1ccccc1=S
Oc1ccc2c(c1)-c1ccccc1C2
Cc1ccc(N)cc1O
CN(C)c1ccc(N=NS(=O)(=O)O)cc1
Cc1ccc(C)c(O)c1
CCOCCOCCOCCO
COc1ccc(/C=C/S(=O)(=O)NC(=O)c2ccc(C)cc2Cl)cc1

AC50, active:
CCCN(C1CCN(C(=O)C2CCNCC2)CC1)[C@@H]1CCc2ccc(OC)cc2C1 153 µM

From PubChem BioAssay (EPA / NIEHS)
